PubChem BioAssay AID1362 (SRMLSC, 2008)
Hit rate of the full screen: of about 190,000 compounds, about 4,000 (2.1%) were called active. Rule as the data show it: active = inhibition above about 58%; inactive = the rest, inconclusive results apart; tested in S. cerevisiae. Shown is part of a subset that was picked to be rich in actives.

Test: growth inhibition of WT strain, primary screen, mitochondrial fusion inhibitor project, WT and mutant strains, chemical genetic (AID 1362)
Details: mitochondrial fusion phenotypic screen, at 10 µM
[1] = WT strain, growth inhibition, stronger effect = higher value

| SMILES | inhibition [1] | inhibition (mutant strain inhibition) [%] |
| --- | --- | --- |
| CN(C)CC(O)COc1ccc(C(C)(C)c2ccc(OCC(O)CN(C)C)cc2)cc1 (stereo not given) | -19.2% (inactive) | -3.67 |
| COc1ccc(NC(=O)c2ccccc2CC[N+](=O)[O-])cc1 | 1.85% (inactive) | 1.42 |
| CCCCCCCC1(C)NC(=O)N(CC(=O)Nc2cc(C)on2)C1=O (stereo not given) | 3.19% (inactive) | -21 |
| CC1CCN(CCC(=O)Nc2ccccc2)CC1 | -7.63% (inactive) | -10 |
| CC(=O)Nc1ccccc1OC(C)C(=O)N1CCC(C)CC1 (stereo not given) | -7.46% (inactive) | 7.56 |
| CCOC(=O)C(C)Sc1nc2ccccc2c(=O)n1CC1CCCCC1 (stereo not given) | 21.8% (inactive) | -3.67 |
| O=C(Nc1ncccn1)c1cccs1 | 71.2% (active) | 28.9 |
| O=C(NCc1ccccc1)C1CCCN(c2nc3ccsc3c(=O)s2)C1 (stereo not given) | -14.1% (inactive) | 0.23 |
| Cc1ccc2nsnc2c1S(=O)(=O)N1CCCC1C(=O)O (stereo not given) | 2.57% (inactive) | -0.55 |
| Cc1cc(C)n2nc(SCC(N)=O)nc2n1 | 1.11% (inactive) | -5.58 |
| Cc1cccc(OCC(O)CN2CCN(CCN3C(=O)c4cccc5cccc(c45)C3=O)CC2)c1C (stereo not given) | 64.5% (active) | 57.3 |
| CC(=O)Nc1ccc(NC(=S)NC(=O)/C=C/c2ccccc2)cc1 | -1.35% (inactive) | -0.82 |
| CC(=O)Nc1cc(C(=O)O)ccc1S(=O)(=O)c1ccc(Cl)cc1 | 8.84% (inactive) | 41.8 |
| COc1ccc(CS(=O)/C(Cl)=C(/Cl)C(=O)Nc2ccc(OC)nc2)cc1 (stereo not given) | 80% (inactive) | 83.5 |
| O=C(COC(=O)c1ccco1)NCc1ccc(Cl)cc1 | 2.75% (inactive) | -1.13 |
| COC(=O)CSc1ccc2nnc(CCNS(=O)(=O)c3ccc(C)cc3)n2n1 | 8.31% (inactive) | 0.44 |
| COc1ccccc1CSc1ncc(-c2ccc([N+](=O)[O-])cc2)[nH]1 | 63.4% (active) | 30.7 |
| C/C(=N/Nc1ccc(Cl)cc1)c1cnnc(-c2ccccc2)n1 | 9.51% (inactive) | 20.8 |
| COc1ccc2c(c1)CCc1c(C(=O)Nc3c(C)n(C)n(-c4ccccc4)c3=O)noc1-2 | -9.3% (inactive) | -13 |
| CCC(C(=O)OCC(=O)Nc1ccccc1-c1ccccc1)c1ccccc1 (stereo not given) | 70.9% (active) | -2.32 |
| COc1cc(NC(=S)NCCSc2ccc(C)cc2)cc(OC)c1 | 71.4% (active) | 51.4 |
| CC(C)N1C(=S)SC(C)(C)C1n1oc(=O)n(-c2ccc(Cl)c(Cl)c2)c1=O (stereo not given) | 76.3% (active) | 19.9 |

| SMILES | inhibition [1] | inhibition (mutant strain inhibition) [%] |
| --- | --- | --- |
| Cc1ccc(-c2nnn(CC(=O)N(Cc3ccco3)C(C(=O)NC(C)(C)C)c3ccncc3)n2)o1 (stereo not given) | -1.04% (inactive) | -4.44 |
| S=C(c1ccc(-c2ccccc2)o1)N1CCCCC1 | 43.1% (inactive) | 35.3 |
| Clc1ccc(-c2csc(-c3ccncc3)n2)cc1 | 25.2% (inactive) | 28.4 |
| Fc1ccc(COc2cccc(-c3n[nH]c(=S)o3)c2)cc1 | -4.32% (inactive) | -2.8 |
| O=C(Cn1c(N2CCN(C/C=C/c3ccccc3)CC2)nc2ccccc21)c1ccccc1 | 45.1% (inactive) | 41.5 |
| Cc1cccc(/C=N/NC(=O)CNc2cccc3ccccc23)n1 | 18.4% (inactive) | 3.37 |
| COc1ccccc1N1N=C(c2cccs2)CC1c1ccccc1 (stereo not given) | 52.7% (inactive) | 33.7 |
| Cc1ccc(Nc2ccccc2N)cc1 | 48.4% (inactive) | 33.4 |
| Clc1ccc(COn2c(-c3ccc(Cl)cc3Cl)nc3ncccc32)cc1 | 73.2% (active) | 48.6 |
| CN1CCNC(=O)C1CC(=O)NCCC1=CCCCC1 (stereo not given) | 13.1% (inactive) | 9.2 |
| O=C(Nc1ccc2ccccc2c1)Nc1ccc2snnc2c1 | 88.1% (active) | 77.8 |
| Cc1ccnc(N2CCC(C(=O)NC3CCCCCC3)CC2)n1 | -13.5% (inactive) | -18.9 |
| O=C(COC(=O)c1ccncc1)c1ccccc1 | -12.9% (inactive) | 3 |
| O=C(Nc1nnc(-c2ccccc2)o1)c1cc(-c2cccs2)nc2ccccc12 | 70.4% (active) | 64.4 |
| COc1cc(C)c(Cl)cc1S(=O)(=O)n1ccnc1 | 3.86% (inactive) | -5.05 |
| CCOc1cc(N2CCOCC2)c(OCC)cc1NC(=O)c1cc(C)nc2ccccc12 | -14.2% (inactive) | -29.4 |
| Cc1c(Cl)cccc1NC(=S)N(Cc1ccccc1)Cc1cccnc1 | 32.8% (inactive) | 35.6 |
| Cc1nc(SCC(=O)Nc2cc(C)on2)c2c3c(sc2n1)CCCC3 | 21.1% (inactive) | 31.1 |
| CC(C(=O)NC1CCCC1)N(c1ccc(Oc2ccccc2)cc1)S(C)(=O)=O (stereo not given) | 20.8% (inactive) | 6.65 |
| COCCN(C(=S)Nc1ccccc1OC)C1CCN(C(C)C)CC1 | -3.78% (inactive) | -1.71 |
| CC(C)(c1ccccc1)c1ccc(OCCN)cc1 | 79.8% (active) | 43.4 |
| CCCN(CC1COc2ccccc2O1)C(=S)Nc1ccc(C)cc1 (stereo not given) | 65.7% (active) | 33.2 |

| SMILES | inhibition [1] | inhibition (mutant strain inhibition) [%] |
| --- | --- | --- |
| O=C(c1ccc(C(F)(F)F)cc1)C1CCCN(C(=O)c2csnn2)C1 (stereo not given) | 7.52% (inactive) | 10.7 |
| Cc1nnsc1C(=O)N/N=C/c1cccc(C(F)(F)F)c1 | 36.2% (inactive) | 7.39 |
| O=C(O)CC/C(=N\NC(=O)c1ccc(F)cc1)c1ccc(Br)cc1 | -0.54% (inactive) | 7.09 |
| Cc1cccc(NC(=O)c2sc(-c3ccccc3)nc2-c2ccc([N+](=O)[O-])cc2)c1 | 2.52% (inactive) | -6.51 |
| O=c1c2ccccc2c(-c2ccccc2)nn1Cc1ccccc1 | -8.61% (inactive) | -0.27 |
| Cc1ccc(OCC(=O)N/N=C\c2ccco2)c(C)c1 | 8.35% (inactive) | 16.3 |
| COc1ccc(-c2csc(NC(=O)c3ccc(N4C(=O)CCC4=O)cc3)n2)cc1OC | 7.99% (inactive) | 3.27 |
| COC(=O)c1sc2ncccc2c1OCc1ccc(Cl)cc1Cl | 12.8% (inactive) | -2.97 |
| O=C1CN(C(=O)COC(=O)c2cnc(Cl)c(Cl)c2)c2ccccc2N1 | -3.97% (inactive) | -29.4 |
| COc1cccc(-c2nc3cc(C)ccc3o2)c1 | 26.9% (inactive) | 17.7 |
| CCSC1=NCCN1C(=O)c1ccc(S(=O)(=O)N(CC)CC)cc1 | 1.64% (inactive) | -5.04 |
| CSC(=S)N/N=C/c1c[nH]c2ccccc12 | 65.8% (active) | 13.3 |
| CCOCCCn1c(NN)nc2ccccc2c1=O | 4.28% (inactive) | 1.61 |
| CCC(C)CN1CCC(CO)(Cc2ccccc2Cl)CC1 (stereo not given) | 11.3% (inactive) | 4.97 |
| CCn1nccc1C(=O)Nc1ccc(S(=O)(=O)NC23CC4CC(CC(C4)C2)C3)cc1 | 64% (active) | -11.7 |
| COCCCNC(=O)Cn1c(=O)n(Cc2ccccc2Cl)c(=O)c2cc(OC)c(OC)cc21 | -6.28% (inactive) | 4.75 |
| c1ccc(Nc2nc(-c3ccncc3)cs2)nc1 | 23.8% (inactive) | 27.6 |
| O=C(OCC(=O)c1cccs1)C1=COCCO1 | 9.96% (inactive) | 20.9 |
| COCCNc1nc(-n2nc(C)cc2C)nc2sc3c(c12)CCCC3 | 18.8% (inactive) | 0 |
| CC(C)CCn1c(CN(C)Cc2ccccc2)nc2c1c(=O)n(C)c(=O)n2C | 1.88% (inactive) | 1.47 |
| O=C(N/N=C/C=C/c1ccco1)c1cccs1 | -12.2% (inactive) | -0.62 |
| Cc1onc(-c2ccccc2)c1C(=O)NNC(=S)NC(=O)c1ccc(F)cc1 | 14.1% (inactive) | -24.2 |

| SMILES | inhibition [1] | inhibition (mutant strain inhibition) [%] |
| --- | --- | --- |
| O=C(CCc1ccccc1)NCc1cccnc1 | -0.16% (inactive) | 17.5 |
| COc1cccc(CC2(CO)CCCN(Cc3nc(-c4cccs4)oc3C)C2)c1 (stereo not given) | 19.9% (inactive) | 6.17 |
| CSc1ccccc1NC(=O)CN(C)CC(=O)Nc1ccc(Cl)cc1[N+](=O)[O-] | 70% (active) | 21.8 |
| CCCCNC(=O)N1CCN(S(C)(=O)=O)CC1 | 3.54% (inactive) | 2.85 |
| NS(=O)(=O)c1ccc(NC(=S)NC(=O)c2cccc(Br)c2)cc1 | 11% (inactive) | 20.3 |
| COc1ccc(-c2onc(C)c2-c2ccc3c(c2)OCCO3)c(O)c1 | 21.9% (inactive) | -8.53 |
| CCOC(=O)c1cc2cc(-c3c(C(=O)OCC)oc4cc(O)cc(O)c4c3=O)ccc2o1 | -4.08% (inactive) | -39.7 |
| O=C(c1ccco1)N1CCN(c2cccc(Cl)c2)CC1 | 7.68% (inactive) | -0.39 |
| COc1cc(/C=N/NC(=O)c2cc(C)n(-c3ccc(F)cc3)c2C)cc(OC)c1O | 1.5% (inactive) | 1.64 |
| Cc1ccc(NC(=S)N(CCCN2CCCC2)Cc2cccn2Cc2ccc(Cl)cc2)cc1 | 83.8% (active) | 31.5 |
| COc1cc(SC#N)ccc1N=Cc1c(C)[nH]n(-c2ccc(C)cc2)c1=O | 81.4% (active) | 11.6 |
| Cc1nn(-c2ccccc2)c2sc(C(=O)N(Cc3ccco3)C(C)C(=O)NC(C)(C)C)cc12 (stereo not given) | 68.7% (active) | 1.44 |
| c1cncc(-c2nnc3n2C2(CCCCC2)Cc2ccccc2-3)c1 | 11.9% (inactive) | 5.15 |
| COc1ccc(NC(=O)c2nc(-n3nc(C)cc3C)ccc2Cl)cc1Cl | 5.72% (inactive) | -16.9 |
| COc1cccc(C(=O)N2CCCC(CCC(=O)NCc3ccc(F)c(F)c3)C2)c1 (stereo not given) | -18.6% (inactive) | 0.91 |
| CC(CC(=O)O)C(=O)c1ccc(Cl)c([N+](=O)[O-])c1 (stereo not given) | -16.5% (inactive) | -4.59 |
| O=C(Nc1ccc(Cl)cn1)c1ccc2c(c1)OCCO2 | 27.3% (inactive) | 29 |
| Cc1nnc(SCC(=O)N2c3ccccc3C(C)(c3ccc(Cl)cc3)CC2(C)C)s1 (stereo not given) | 68.9% (active) | 10.2 |
| S=C(NN=C1CCN(Cc2ccccc2)CC1)NC1CCCCC1 | 38.9% (inactive) | 25 |
